# From the supplement of paper PMC7866885, “A novel bicyclic 2,4-diaminopyrimidine inhibitor of Streptococcus suis dihydrofolate reductase” (PeerJ, 2021)
# ± gives the standard deviation.
# System: Streptococcus suis P1/7
# Assay: percent growth relative to DMSO control; higher = less growth inhibition
# Details: 10 µM; incubation time 18 h
# Procedure: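 CLSI broth microdilution: 5x10^4 CFU of Streptococcus suis (strain P1/7 or HE06) incubated with 10 µM Pathogen Box compound in cation-adjusted Mueller Hinton broth, 37 °C, 5% CO2, 18 h. Growth read as OD600 and expressed as percent of the DMSO-treated control (100%); mean ± SD of three independent experiments.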
row,SMILES,percent growth [%]
1,Nc1c2c(nc3sc4c(c13)CCCC4)CCCC2,97.3 ± 30
2,Cc1nn(C)c(C)c1NS(=O)(=O)c1c(Cl)cc(-c2ccnc(N3CCNCC3)c2)cc1Cl,76.6 ± 7.2
3,CC1(C)OB(O)c2ccc(C3=NOC(c4cc(Cl)c(F)c(Cl)c4)(C(F)(F)F)C3)cc21 (centres undefined),0.819 ± 0.82
4,CC1COC(Cn2cncn2)(c2ccc(Oc3ccc(Cl)cc3)cc2Cl)O1 (centres undefined),82.9 ± 29
5,CO[C@@H]1CN(c2ccc(C#CC3(O)CN4CCC3CC4)c(Cc3ccccc3)n2)C[C@H]1O (some centres undefined),124 ± 50
6,CO/N=C(\C(=O)OC)c1ccccc1CO/N=C(\C)c1cccc(C(F)(F)F)c1,82 ± 16
7,CCc1nn(C)c(C(=O)NCc2ccc(Oc3ccc(C)cc3)cc2)c1Cl,91.4 ± 28
8,Cc1nn(Cc2ccccc2)c(Cl)c1C(=O)NC1CCCCCC1,93.1 ± 26
9,CC(C)(C)C(O)C(Oc1ccc(-c2ccccc2)cc1)n1cncn1 (centres undefined),86.6 ± 29
10,O=C1O[C@@H](COc2ccon2)CN1c1cc(F)c(C2=CCN(Cc3ccccc3)CC2)c(F)c1,-0.108 ± 0.19
11,O=C1O[C@@H](CO)CN1c1cc(F)c(C2=CCN(Cc3ccccc3)CC2)c(F)c1,13.5 ± 23
12,Cc1cc(C2=NOC(c3cc(Cl)c(F)c(Cl)c3)(C(F)(F)F)C2)ccc1C(=O)NCc1ccc2c(c1)C(C)(C)OB2O (centres undefined),61.5 ± 40
13,CO/C=C(/C(=O)OC)c1ccccc1Oc1cc(Oc2ccccc2C#N)ncn1,80.8 ± 20
14,Cc1cccc(C(=O)Nc2ccnc(N(C)C3CCN(CC(C)C)CC3)c2)c1,67.9 ± 22
